Laboratory results published in PubChem BioAssay (NCI).
The panel holds about 83,000 compounds, 20% with a hit somewhere; the sample as a whole holds those more often.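 In brief: 96-well plates, 48 h treatment, single concentration, percent growth endpoint.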 Activity calls are given as the source filed them. Rule for the calls: active = growth percent below 10; inactive = the rest.

Test system: SK-OV-3 ovarian
Assay: NCI-60 one-dose screen, 48 h (100 = growth as untreated, 0 = no growth, -100 = all killed)
Details: 10 µM unless noted

Compound	growth
Nc1c(C(=O)c2ccc(Cl)s2)sc2nc3c(cc12)CCCC3	90.8% (inactive)
N#Cc1c(-c2ccccc2)nc(SCC2CO2)nc1N1CCOCC1 (configuration not stated)	28.1% (inactive)
NS(=O)(=O)c1cnccc1-n1ccc(=O)c(S(N)(=O)=O)c1	81.1% (inactive)
Cc1nn(-c2ccccc2)c2c1C(c1ccc([N+](=O)[O-])cc1)C(C#N)=C(N)O2 (configuration not stated)	107% (inactive)
COc1cc(C(=O)Nc2cc(O)c(CC=C(C)C)c(O)c2)cc2c1O[C@]1(C)CC[C@@H](O)C(C)(C)[C@H]1C2	16.5% (inactive)
COc1cc(-c2cccc([N+](=O)[O-])c2)c(-c2nc(-c3ccccc3)c(-c3ccccc3)n2C2CC2)cc1OC	80% (inactive)
O=c1[nH]c(NCc2nnnn2-c2ccc(Br)cc2)nc2sc3c(c12)CCCC3	90.6% (inactive)
CN(C)CCOC(=O)Nc1ccc(Cl)cc1	96.9% (inactive)
O=c1ccn(C2OC(F)(CO)C(O)C2F)c(=O)[nH]1 (configuration not stated)	93.4% (inactive)
Cc1ccc(NC(=O)C(Cl)Cl)cc1	105% (inactive)

Test system: IGROV1 ovarian
Assay: as above
Details: 10 µM unless noted

Compound	growth
COc1cc2c(c(OC)c1OC)C(=O)/C(=C/c1cc(C)c(O)c(C)c1)S2	45.7% (inactive)
COc1cc(CNC(=O)/C=C/C=C/c2ccc3c(c2)OCO3)ccc1OCc1cn(-c2ccc(Cl)c(Cl)c2)nn1	6.63% (active)
COc1ccccc1C(=O)NC(=S)Nc1ccc(-c2nc3ccccc3[nH]2)cc1	69% (inactive)
O=C(/C=C/C12c3ccccc3C(c3ccccc31)C1C(=O)N(c3ccccc3)C(=O)C12)c1ccc(Cl)cc1 (configuration not stated)	10.4% (inactive)
COc1cc(NC(=O)c2cccc(-c3cc(=O)c4c(O)c(OC)c(OC)cc4o3)c2)cc(OC)c1OC	70.4% (inactive)
CCCCN(CCCC)CCCn1c(=O)c2sc3ncccc3c2n2nnc(-c3ccccc3)c12	80.5% (inactive)
CC1(C)CC(=O)c2c(ccc(C(=O)C[C@H](N)CO)c2N)O1	34.7% (inactive)
COc1ccc(NC(=O)c2cccc(-c3cc(=O)c4c(O)c(OC)c(OC)cc4o3)c2)cc1	95.1% (inactive)
CCn1c(Sc2nnc(NC(C)=O)s2)nc2c1c(=O)n(C)c(=O)n2C	98.2% (inactive)
COc1cc(NC(=O)c2cccc(-c3cc(=O)c4c(OC)c(OC)c(OC)cc4o3)c2)cc(OC)c1OC	51.8% (inactive)
CN(C)CN1CCN(c2ccc3nc(-c4ccc5nc(-c6ccc(C(F)(F)F)cc6)[nH]c5c4)[nH]c3c2)CC1	78.7% (inactive)
COc1ccc(C2CC(c3ccc4ccccc4c3)=NN2c2nc(O)c(C3=c4cc(Cl)ccc4=NC3=O)s2)cc1 (configuration not stated)	-11.5% (active)
O=C(/C=C/C12c3ccccc3C(c3ccccc31)C1C(=O)N(c3ccc(Cl)cc3)C(=O)C12)c1ccccn1 (configuration not stated)	-36.6% (active)
O=C1CC(c2ccc3c(c2)OCO3)Nc2cc3c(cc21)OCO3 (configuration not stated)	50.4% (inactive)
C=CCOc1cccc(/C=C2\SC(=Nc3ccc(O)cc3)NC2=O)c1	20.3% (inactive)
Cc1cc(-c2ccc(N(C)C)cc2)c2sc(=O)[nH]c2n1	61.5% (inactive)
O=C1NC(=S)S/C1=C\N1N=C(c2ccc(Cl)cc2)CC1c1ccc(F)cc1 (configuration not stated)	96.2% (inactive)
COc1ccccc1NC(=O)Nc1ccc(-c2nc3ccccc3o2)cc1	104% (inactive)
O=C(c1ccccc1)c1ccc(N2C(=O)C3C4c5ccccc5C(/C=C/C(=O)c5ccccn5)(c5ccccc54)C3C2=O)cc1 (configuration not stated)	-19.8% (active)
Cc1ccc2c(n1)C(=O)C(Oc1ccc(F)cc1)=CC2=O	109% (inactive)
COc1cc2ccccc2cc1C(=O)NC(=S)Nc1ccc(-c2nc3ccccc3[nH]2)cc1	83.2% (inactive)
COc1cc2c(O)n(CCCn3ccnc3)c3c4cnc5cccc(c(=O)c3c2cc1OC)c54	46.2% (inactive)
Cc1ccc(S(=O)(=O)N(CC[C@@H]2C[C@H]2c2cc3ccccc3o2)C(=O)NC2CCCCC2)cc1	95.8% (inactive)
N#Cc1c(NC(=O)c2ccc(Br)cc2)sc2c1CCCC2	53.7% (inactive)
O=C(NC(=S)Nc1ccc(-c2nc3ccccc3[nH]2)cc1)c1ccc2ccccc2c1	52.2% (inactive)
CCCCN1CCN(c2ccc3nc(-c4ccc5nc(-c6cc(OC)c(OC)c(OC)c6)[nH]c5c4)[nH]c3c2)CC1	94.2% (inactive)
CCCCCCCCn1cc(C2=C(c3coc4ccc(OC)cc34)C(=O)NC2=O)c2ccccc21	104% (inactive)
